Bioassay records (PubChem BioAssay)
Many of the other results were omitted from the sample, so hits are more common in it than they were.
Pf Dd2 growth: Plasmodium falciparum Dd2 growth inhibition | 120,000 compounds, 4.3% hits | Potency, µM (top dose mostly 28.9 µM), hits mostly inhibitors | P. falciparum Dd2 growth, SYBR Green, 72 h; active means well fitted inhibition curve with a large enough effect; further: nearly all actives have a fitted effect of over 65% in size
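Readout: SYBR Green fluorescence, 485 nm excitation, 535 nm emission, after ~16 h lysis at 37C. Before that, Dd2-infected red cells (2.5% hematocrit) grew 72 h with compound, 29 uM top final concentration.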
Large screens that a line does not name were inactive.

CCS(=O)(=O)N1CC(n2cc(C(=O)NCC3CC3)nn2)C1	none
COc1ccc(CCNC(=O)c2ccc3c(c2)N(Cc2cc(C)ccc2C)C(=O)c2ccccc2S3=O)cc1OC (stereo not drawn)	Pf Dd2 growth 4.5µM
O=C(N[C@@H]1CN(CC2CC2)C[C@H]1CO)c1ccccc1	none
COc1ccc2cc(C(=O)N3CCC4(CC3)CC(O)CCO4)[nH]c2c1 (stereo not drawn)	none
COc1cccc(-c2n[nH]c3c2C(c2ccccn2)N(C)C3=O)c1 (stereo not drawn)	none
COc1ccccc1N1CCN(C(=O)[C@H]2O[C@H](CCN3CCN(c4ccccc4)CC3)CC[C@@H]2O)CC1	none
COc1ccccc1CN1CCNc2cc(Nc3ccccc3)ncc2C1	Pf Dd2 growth 6.3µM
Cc1ccc(-c2nc3ccc(Cl)cn3c2Nc2ccccc2C)s1	none
COc1ccc(-c2nc(-c3nnn4c3COC(c3ccc(C)cc3)C4)no2)cn1 (stereo not drawn)	none
Cc1ccc(NC(=O)c2ccc(-c3cccc(Cl)c3C)o2)cc1	none
CS(=O)(=O)Nc1ccc(C2(C(=O)NCc3ccccc3Cl)CCCCC2)cc1	none
O=S(=O)(N[C@H]1[C@H](O)[C@H](O)C[C@@H]1c1ccccc1)c1ccc(C(F)(F)F)cc1	none
CCN(CC)c1ccc(NC(=O)Cn2c3ncccc3c(=O)n2-c2ccccc2)c(C)c1	none
CCc1ccc(C(=O)c2cn(CC(=O)Nc3ccc(F)c(F)c3)c3cc(OC)c(OC)cc3c2=O)cc1	none
COc1ccc(-c2noc(-c3ncn4c3COC(c3ccc(F)cc3)C4)n2)cc1OC (stereo not drawn)	Pf Dd2 growth 8.9µM
COc1ccc(OC)c([S+](=O)([O-])c2nnn3c2nc(NC2CC2)c2ccccc23)c1	none
O=C(c1cn(CCC2CCCCC2)nn1)N1CCN(C(=O)c2ccco2)CC1	none
CCN(CC)CCNc1nc(C)nc2c1c(C)nn2C	none
COCCNc1nc2c([S+](=O)([O-])c3ccc(Br)cc3)nnn2c2ccccc12	none
Cc1c(Cl)c(C(=O)N[C@H]2[C@@H]3CCO[C@@H]3[C@@H]2C2CCCC2)nn1C	none
COc1ccc(CCNC(=O)c2c(C)noc2-c2ccccc2OC)cc1	none
O=C(NCc1n[nH]c2c1CCC2)c1coc(COc2cccc(F)c2F)n1	none
CC(C)Oc1cccc2c1c(NC(=O)C1CCCO1)nn2Cc1ccccc1 (stereo not drawn)	none
CCc1noc(-c2cn(C3CCN(C(=O)c4cccc(F)c4)C3)nn2)n1 (stereo not drawn)	none
COc1cc(-c2noc(-c3ncn4c3COC(c3ccc(F)cc3)C4)n2)cc(OC)c1OC (stereo not drawn)	Pf Dd2 growth 11µM
COc1cc2c(cc1CN1CCCC(CO)(CC=C(C)C)C1)OCCO2 (stereo not drawn)	Pf Dd2 growth 7.9µM
COc1ccc(NC(=O)CCSc2nc(-c3ccco3)cc(C(F)(F)F)n2)cc1	none
CCOC(=O)c1[nH]c(C)c(CCC(=O)N2CCN(c3cc(C)ccc3C)CC2)c1C	Pf Dd2 growth 0.631µM
O=C([C@H]1C[C@H](Oc2ccccc2)CN1C(=O)c1ccco1)N1CCOCC1	none
Cn1c(SCC(=O)Nc2nc3ccccc3s2)ncc(C(=O)Nc2ccc(Cl)cc2)c1=O	none
O=C(c1ccc2c(c1)OCO2)N1CCC(N2Cc3ccccc3C2=O)CC1	none
Cc1nccn1CCNC(=O)CCC[C@H]1NC[C@@H]2C[C@H]1CN(Cc1ccccc1)C2	Pf Dd2 growth 3.5µM
CCn1nccc1C(=O)N1CCC2(CC1)NCCc1c2[nH]c2ccc(OC)cc12	none
CCc1ccc(OCC2c3cc(OC)c(OC)cc3CCN2C(=O)c2ccc(S(=O)(=O)N3CCCC3)cc2)cc1 (stereo not drawn)	Pf Dd2 growth 11µM
Cc1ccc(NC(=O)c2nnn(Cc3ccccc3)c2N)cc1C	none
CCn1cc(C(=O)NCc2ccccc2Cl)c(=O)c2cc(S(=O)(=O)N3CCCCC3)ccc21	none
CC(C)Cc1cnc(-c2ccccc2)[nH]1	Pf Dd2 growth 16µM
CCC1Oc2ccc(NC(=O)c3ccc4c(c3)OCO4)cc2CN(Cc2ccccc2)C1=O (stereo not drawn)	none
COCCN1C(=O)[C@H]2CN(Cc3cc(F)c(F)cc3F)C[C@H]2C1=O	none
O=C(Cc1cccc(Cl)c1)N1CC(c2nc(Cc3ccccc3)no2)C1	none
CC(C)(C)CC(=O)N1CCN2C(=O)c3ccc(Cl)cc3NC(=O)[C@H]2C1	none
COCC1CCN(Cc2cc3ccc(OC)cc3nc2-c2cccc(C)c2)C1 (stereo not drawn)	Pf Dd2 growth 11µM
CCc1ccc(-n2nc(C)c3c(C)cc(=O)n(CC(=O)N(CC)Cc4ccccc4)c32)cc1	Pf Dd2 growth 8.9µM
COCCN1C(=O)c2ccccc2C(C(=O)NCC(C)C)C12CCCC2 (stereo not drawn)	none
CCn1c(-c2ccccc2)nn(CC(=O)NCc2ccc3nonc3c2)c1=O	none
CCn1cc(C(=O)NCc2ccccc2Cl)c(=O)c2cc(S(=O)(=O)N3CCOCC3)ccc21	none
CCOc1ccc(NC(=O)CSc2nc3c([nH]c4ccccc43)c(=O)n2-c2cc(C)cc(C)c2)cc1	none
CC(C)CCNC(=O)c1ccc(N2CC3CC(C2)[C@H]2CCCC(=O)N2C3)nc1 (stereo partly drawn)	none
CCOc1ccc(-c2cc3c(=O)n(CCNC(=O)c4ccc[nH]4)ccn3n2)cc1	none
